In PubChem BioAssay AID651598 (Sanford-Burnham Center for Chemical Genomics, 2012):
Several values for one entry are separate records, joined by “and”; a condition that tells them apart may be missing. Identical values can stand only once.

target: Apelin receptor (Homo sapiens) (UniProt P35414); assay: APJ beta-arrestin recruitment blockade alongside CXCR6 – cell-based, DiscoveRx, panel, CHO-K1, counter-screen for CXCR6 antagonist project, SAR follow-up (AID 651598); conditions: CHO-K1 PathHunter beta-arrestin luminescence, antagonist mode; run 5, at 80 µM (top of the series)
Sequence (P35414 whole entry, looked up): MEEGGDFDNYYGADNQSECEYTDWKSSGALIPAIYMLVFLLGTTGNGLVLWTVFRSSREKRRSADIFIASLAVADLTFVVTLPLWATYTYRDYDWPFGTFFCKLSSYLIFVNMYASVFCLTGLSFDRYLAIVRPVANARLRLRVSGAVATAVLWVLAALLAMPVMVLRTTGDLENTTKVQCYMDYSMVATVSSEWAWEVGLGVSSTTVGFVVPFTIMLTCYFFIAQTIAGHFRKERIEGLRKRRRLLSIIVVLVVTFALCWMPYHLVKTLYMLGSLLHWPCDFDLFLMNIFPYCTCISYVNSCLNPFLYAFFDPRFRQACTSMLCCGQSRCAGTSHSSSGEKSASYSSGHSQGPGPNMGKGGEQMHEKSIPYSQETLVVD

Compound | inhibition
COc1cc(C(=O)NC2CC3CCC(C2)N3CC(=O)Nc2ccccc2)cc(OC)c1OC (stereo not drawn) | -14.1% and -9.09%
COc1cc(C(=O)NC2CCN(CC(=O)Nc3ccccc3)CC2)cc(OC)c1OC | -5.74%
COc1cc(C(=O)NC2CC3CCCC(C2)N3CC(=O)Nc2ccccc2)cc(OC)c1OC (stereo not drawn) | 11% and 14.6% and 16%
